“And” between values parts separate entries of the source, which are not always exact repeats. Identical values can stand only once. Records with an inconclusive call do not appear. The source made the active and inactive calls. Calls come from the whole dose curve; as a rule, active = well fitted curve in the direction sought with a large enough effect; inconclusive = small, poorly fitted or top-dose-only effect, or another doubt; inactive = no such curve, though single readings can be large; an effect the other way counts as inactive or inconclusive.
Test system: not listed separately
Experiment: qHTS for Inhibitors of Ubiquitin-specific Protease USP2a Using CHOP2 as the Reporter: Cytotox Assay (AID 652170)
Conditions: HCT116 viability, CellTiter-Glo luminescence, 72 h; series mostly up to 46.1 µM
Summary of the method: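 HCT116 human colon cancer cells, 600 per well in DMEM with 10% FBS, exposed to compounds for 72 hr at 37 deg C. ATP measured by CellTiter-Glo luminescence, normalized to DMSO cells and no-cell background.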
For `COc1ccc(Cl)cc1C(=O)Nc1nc(-c2ccccc2)cs1`, the Potency was “inactive”.
In the case of `Cc1ccc(-c2cc(C(=O)Nc3ccccc3C)c3ccccc3n2)cc1C`, the Potency is reported as “inactive”.
In the case of `N#Cc1cccc(S(=O)(=O)Nc2cnccc2C(=O)Nc2nc(-c3ccccc3)cs2)c1`, the Potency is reported as “inactive”.
For `O=c1[nH]c(CN2CCOCC2)nc2sc3c(c12)CCC3`, the Potency was “inactive”.
For `Cc1ccc(S(=O)(=O)Nc2ccc(F)cc2C(=O)Nc2nc(-c3ccccc3)cs2)cc1`, the Potency was 14.8 µM (active).
In the case of `COc1ccccc1C(=O)Nc1nc(-c2ccccc2)cs1`, the Potency is reported as “inactive”.
With `COc1cc(Cl)ccc1C(=O)Nc1nc(-c2ccccc2)cs1` the Potency was “inactive”.
With `COc1ccc(C(=O)Nc2nc(-c3ccccc3)cs2)cc1NS(=O)(=O)c1ccc(C)cc1` the Potency was “inactive”.
For `Cc1ccc(S(=O)(=O)Nc2ccccc2C(=O)Nc2ccc(-c3ccccc3)nc2)cc1`, the Potency was 20.9 µM (active).
With `Cc1ccc(S(=O)(=O)Nc2ccc(Cl)cc2C(=O)Nc2nc(-c3ccccc3)cs2)cc1` the Potency was 4.18 µM (active) and 5.9 µM (active).
For `Cc1ccc(-c2cc(C(=O)Nc3ccc(S(=O)(=O)Nc4ccc(C#N)cc4)cc3)c3ccccc3n2)cc1C`, the Potency was “inactive”.
For `COc1c(NS(=O)(=O)c2ccc(C)cc2)cccc1C(=O)Nc1nc(-c2ccccc2)cs1`, the Potency was 1.48 µM (active).
For `Cc1ccc(S(=O)(=O)Nc2cnccc2C(=O)Nc2ccc(S(=O)(=O)Nc3nccs3)cc2)cc1`, the Potency was “inactive”.

Biological target: Ubiquitin carboxyl-terminal hydrolase 2 (Homo sapiens) (UniProt O75604)
Sequence (O75604 whole entry, looked up): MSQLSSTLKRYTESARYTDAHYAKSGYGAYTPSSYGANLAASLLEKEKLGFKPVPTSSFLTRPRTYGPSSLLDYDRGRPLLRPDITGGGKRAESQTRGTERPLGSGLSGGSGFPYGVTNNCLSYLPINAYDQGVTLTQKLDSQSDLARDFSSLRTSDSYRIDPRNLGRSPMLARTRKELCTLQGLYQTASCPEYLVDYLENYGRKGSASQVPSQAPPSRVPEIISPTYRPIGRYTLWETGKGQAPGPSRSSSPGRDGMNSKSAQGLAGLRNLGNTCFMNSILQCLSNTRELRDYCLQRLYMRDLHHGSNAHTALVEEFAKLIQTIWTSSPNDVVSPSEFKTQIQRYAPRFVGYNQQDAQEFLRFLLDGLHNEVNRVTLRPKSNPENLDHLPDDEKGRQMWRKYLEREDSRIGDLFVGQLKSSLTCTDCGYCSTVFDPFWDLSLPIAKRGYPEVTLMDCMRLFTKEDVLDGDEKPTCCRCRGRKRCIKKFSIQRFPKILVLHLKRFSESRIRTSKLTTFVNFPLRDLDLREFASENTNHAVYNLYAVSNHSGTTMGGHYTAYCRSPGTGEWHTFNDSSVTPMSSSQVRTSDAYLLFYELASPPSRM
Experiment: qHTS for Inhibitors of Ubiquitin-specific Protease USP2a Using CHOP2 as the Reporter: K484 Substrate (AID 652173);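 note: cleavage of internally quenched K48 di-ubiquitin substrate measured as rising fluorescence over time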
Conditions: USP2 cleavage of DiUb K48 IQF substrate, fluorescence; series mostly up to 57.5 µM
Summary of the method: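 USP2 (dispensed at 5 nM) was pinned with compounds, then DiUb K48 internally quenched fluorescent substrate (dispensed at 100 nM) was added. The buffer was 20 mM Tris pH 8, 2 mM beta-mercaptoethanol and 0.05% CHAPS. Cleavage was read kinetically as rising fluorescence, Ex 525/Em 598.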
For `O=C(Nc1nc(-c2ccccc2)cs1)c1ccccc1`, the Potency was 24.3 µM (active).
For `O=C(Nc1nc(-c2ccccc2)cs1)c1ccccc1[N+](=O)[O-]`, the Potency was 12.2 µM (active).
For `COc1ccc(Cl)cc1C(=O)Nc1nc(-c2ccccc2)cs1`, the Potency was 9.68 µM (active).
With `Cc1ccc(-c2cc(C(=O)Nc3ccccc3C)c3ccccc3n2)cc1C` the Potency was 21.7 µM (active).
In the case of `Cc1ccc(S(=O)(=O)Nc2ccc(C(=O)Nc3nc(-c4ccc(Cl)cc4)cs3)cc2)cc1`, the Potency is reported as 3.06 µM (active).
In the case of `COc1ccc(NS(=O)(=O)c2ccc(C)cc2)cc1C(=O)Nc1nc(-c2ccccc2)cs1`, the Potency is reported as 3.43 µM (active).
With `COc1ccc(NS(=O)(=O)c2ccc(C)cc2)c(C(=O)Nc2nc(-c3ccccc3)cs2)c1` the Potency was 2.73 µM (active).
With `Cc1ccc(-c2cc(C(=O)Nc3ccc(-n4cccn4)cc3)c3ccccc3n2)cc1C` the Potency was 8.63 µM (active).
For `N#Cc1cccc(S(=O)(=O)Nc2cnccc2C(=O)Nc2nc(-c3ccccc3)cs2)c1`, the Potency was 2.17 µM (active).
With `Cc1ccc(S(=O)(=O)Nc2cccc(C(=O)Nc3nc(-c4ccccc4)cs3)c2)cc1` the Potency was 3.43 µM (active).
For `Cc1ccc(NS(=O)(=O)c2ccc(C(=O)Nc3nc(-c4ccccc4)cs3)cc2)cc1`, the Potency was 3.43 µM (active).
In the case of `Cc1ccc(C(=O)Nc2ccccc2C(=O)Nc2nc(-c3ccccc3)cs2)cc1`, the Potency is reported as 5.44 µM (active).
In the case of `Cc1ccc(NS(=O)(=O)c2ccccc2C(=O)Nc2nc(-c3ccccc3)cs2)cc1`, the Potency is reported as 3.43 µM (active).
For `O=c1[nH]c(CN2CCOCC2)nc2sc3c(c12)CCC3`, the Potency was “inactive”.
In the case of `Cc1ccc(NS(=O)(=O)c2cccc(C(=O)Nc3nc(-c4ccccc4)cs3)c2)cc1`, the Potency is reported as 3.06 µM (active).
With `O=C(Nc1ccc([S+](=O)([O-])Nc2nccs2)cc1)c1ccn[nH]1` the Potency was “inactive”.
In the case of `Cc1ccc(S(=O)(=O)Nc2ccc(F)cc2C(=O)Nc2nc(-c3ccccc3)cs2)cc1`, the Potency is reported as 1.93 µM (active).
In the case of `COc1ccccc1C(=O)Nc1nc(-c2ccccc2)cs1`, the Potency is reported as 10.9 µM (active).
With `COc1cc(NS(=O)(=O)c2ccc(C)cc2)ccc1C(=O)Nc1nc(-c2ccccc2)cs1` the Potency was 2.73 µM (active).
With `Cc1ccc(-c2cc(C(=O)NCc3ccccc3)c3ccccc3n2)cc1C` the Potency was 13.7 µM (active).
For `Cc1ccc(-c2cc(C(=O)NCc3ccc(S(C)(=O)=O)cc3)c3ccccc3n2)cc1C`, the Potency was 10.9 µM (active).
For `COc1cc(Cl)ccc1C(=O)Nc1nc(-c2ccccc2)cs1`, the Potency was 13.7 µM (active).
With `COc1ccccc1NC(=O)c1cc(-c2ccc(C)c(C)c2)nc2ccccc12` the Potency was 10.9 µM (active).
With `Cc1ccc(S(=O)(=O)Nc2ccccc2C(=O)Nc2nc(-c3ccccc3)c(C)s2)cc1` the Potency was 1.93 µM (active).
For `Cc1ccc(S(=O)(=O)Nc2cc(Cl)cc(C(=O)Nc3nc(-c4ccccc4)cs3)c2)cc1`, the Potency was 3.06 µM (active).
With `COc1ccc(C(=O)Nc2nc(-c3ccccc3)cs2)cc1NS(=O)(=O)c1ccc(C)cc1` the Potency was 3.06 µM (active).

— PubChem BioAssay (NCATS)
Note: nearly all actives have a fitted effect of over 70% in size.
Potency is the fitted concentration of half-maximal effect.
